This is an account of results in PubChem BioAssay (EPA / NIEHS).

Experiment [1] concerns the target Nucleoli Translocation, AR (gene 367) (UniProt P10275). Kind of experiment: UPITT_HCI_U2OS_AR_TIF2_Nucleoli_Antagonist: University of Pittsburgh U2OS Androgen Receptor-Transcriptional Intermediary Factor 2 (AR-TIF2) Antagonism High Content Imaging Assay for Nucleoli Translocation (AID 2283997; active means hit-call score of the fitted dose curve at least 0.9, where 1 is the maximum). Put shortly: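 An antagonist-mode imaging screen: engineered U2OS (AR-RFP, TIF2-GFP) exposed to 20 uM compound, 0.2% DMSO. Activity reflects nucleolar red fluorescence change relative to DHT baseline.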

Experiment [2] shares this target. As to the kind of experiment: UPITT_HCI_U2OS_AR_TIF2_Nucleoli_Agonist: University of Pittsburgh U2OS Androgen Receptor-Transcriptional Intermediary Factor 2 (AR-TIF2) Agonism High Content Imaging Assay for Nucleoli Translocation (AID 2283998; active means hit-call score of the fitted dose curve at least 0.9, where 1 is the maximum). In outline:
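RFP-AR / GFP-TIF2 cells; cpds diluted in serum-free medium; single-point screen 20 uM final (0.2% DMSO), actives confirmed in triplicate; conc-response 0.195–50 uM final (0.5% DMSO). Readout: nucleolar red fluorescence, positive direction vs DMSO.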

Experiment [3] concerns the target Ratio of Nucleoli Translocation and Cytoplasm, AR (gene 367) (UniProt P10275). As to the kind of experiment: UPITT_HCI_U2OS_AR_TIF2_Nucleoli_Cytoplasm_Ratio_Antagonist: University of Pittsburgh U2OS Androgen Receptor-Transcriptional Intermediary Factor 2 (AR-TIF2) Antagonism High Content Imaging Assay for Ratio of Nucleoli Translocation and Cytoplasm (AID 2283999; active means hit-call score of the fitted dose curve at least 0.9, where 1 is the maximum;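 further: antagonists lower the DHT-driven ratio of nucleolar to cytoplasmic red signal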). Put shortly: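 Read-out is the ratio of nucleolar to cytoplasmic AR-RFP fluorescence, imaged by high-content microscopy in U2OS cells coexpressing TIF2-GFP. Single-point 20 uM screen, triplicate confirmation, then 0.195–50 uM dose response; activity referenced to DHT baseline.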

Experiment [4] has the same target. As to the kind of experiment: UPITT_HCI_U2OS_AR_TIF2_Nucleoli_Cytoplasm_Ratio_Agonist: University of Pittsburgh U2OS Androgen Receptor-Transcriptional Intermediary Factor 2 (AR-TIF2) Agonism High Content Imaging Assay for Ratio of Nucleoli Translocation and Cytoplasm (AID 2284000; active means hit-call score of the fitted dose curve at least 0.9, where 1 is the maximum;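 further: hits raise the red nucleolar to cytoplasm ratio above vehicle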). Put shortly:
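Primary screen at 20 uM final (0.2% DMSO), then triplicate confirmation and dose-response from 0.195 to 50 uM final (0.5% DMSO). Cells: U2OS with AR-RFP and TIF2-GFP. Endpoint is the nucleoli/cytoplasm red-fluorescence ratio, gain-of-signal vs DMSO.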

A short description of experiment [5]: CCTE_Harrill_HTTr_Viability_MCF7: CCTE's 6-hour Cell Viability Assessment for the High-Throughput Transcriptomics (HTTr) Platform, in MCF-7 cells cultured in DMEM + 10% fetal bovine serum, Harrill Lab (AID 2284010). Put shortly: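 PI exclusion, high-content imaging; 8-pt dilution series, 6 h exposure; bidirectional fit vs DMSO (neg. ctrl/baseline); gain of signal = loss of membrane integrity.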

A short description of experiment [6]: CCTE_Harrill_HTTr_Apoptosis_MCF7: CCTE's 6-hour Apoptosis Assessment for the High-Throughput Transcriptomics (HTTr) Platform, in MCF-7 cells cultured in DMEM + 10% fetal bovine serum, Harrill Lab (AID 2284011). Put shortly:
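Read-out: CellEvent Caspase 3/7 Green signal by high content imaging, gain-of-signal indicating apoptosis. MCF-7 cells, DMEM + 10% FBS, eight-point dilution series, 6 h exposure. Curves fitted bidirectionally relative to DMSO negative control.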

Experiment [7] can be described thus: CCTE_Harrill_HTTr_CellCount_MCF7: CCTE's Cell Proliferation Assessment for the High-Throughput Transcriptomics (HTTr) Platform, Harrill Lab (AID 2284012; active means hit-call score of the fitted dose curve at least 0.9, where 1 is the maximum;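 further: count of Hoechst-stained nuclei per well by high-content imaging in MCF-7 cells; cells exposed to compound for six hours; intended direction is loss of nuclei count meaning fewer cells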). In outline: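 Readout: Hoechst nuclear count by high-content imaging. MCF-7, 8-point dilution series, 6 h exposure. Bidirectional fit vs DMSO baseline.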
Experiment [8] is described as follows: CCTE_Shafer_MEA_acute_spike_number: CCTE's Neural Acute Assay for Total Number of Spikes, Shafer Lab (AID 2284008).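 On AC50: curve fitted for decrease in spike count so AC50 reflects inhibitors.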 Put shortly: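 Rat cortical cultures, DIV 13/15, 37 C. 40 min baseline rec, cpd 0.03-40 uM, 40 min post-dose rec. Band-pass 300-5000 Hz, spike threshold 8x rms; % change in spike count per well, DMSO neg ctrl, loss-of-signal fit.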
The nature of experiment [9]: CCTE_Shafer_MEA_acute_burst_number: CCTE's Neural Acute Assay for Single-Electrode Bursts, Shafer Lab (AID 2284013). In outline:
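Burst totals were derived with adaptive spike detection (8x rms threshold) on filtered signals from rat cortical cultures; change relative to pre-treatment baseline after 40-min compound exposure (0.03-40 uM) was fitted in the negative direction against DMSO.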

The nature of experiment [10]: CCTE_Shafer_MEA_acute_burst_duration_mean: CCTE's Neural Acute Assay for Mean Burst Duration, Shafer Lab (AID 2284014).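 Further: hits are decreases in mean burst duration relative to DMSO controls.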 Put shortly: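 Acute exposure of mature rat cortical networks (DIV 13 or 15) grown on microelectrode arrays to 0.03-40 uM compound. Mean burst duration compared with the 40-min pre-dose baseline over a 40-min post-dose recording at 37 C.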
A short description of experiment [11]: CCTE_Shafer_MEA_acute_per_burst_spike_number_mean: CCTE's Neural Acute Assay for Average Number of Spikes Per Burst, Shafer Lab (AID 2284015).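 Further: hits are decreases in mean spikes per burst versus baseline.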 Put shortly: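 Rat primary cortical neurons on 48-well MEAs (DIV 13 or 15) were treated with 0.03-40 uM compound at 37 C. Mean spikes per burst over 40 min were recorded before and after exposure and expressed as percent change from baseline, relative to DMSO.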

Experiment [12] in a line: CCTE_Shafer_MEA_acute_interburst_interval_mean: CCTE's Neural Acute Assay for Mean Interburst Interval, Shafer Lab (AID 2284016).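 Further: percent change of mean interburst interval versus each well's own pre-dose baseline; curves fitted for decrease in interburst interval relative to DMSO.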 Put shortly: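 Rat primary cortical neurons on 48-well MEAs at DIV 13 or 15 were exposed acutely to 0.03-40 uM. Spikes detected at 8x rms noise, 37 C. Mean interburst interval from 40 min recordings expressed as percent change from 40 min pre-treatment baseline.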

A short description of experiment [13]: CCTE_Shafer_MEA_acute_burst_percentage_mean: CCTE's Neural Acute Assay for Percentage of Spikes in a Burst, Shafer Lab (AID 2284017).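 On AC50: curve fitted for loss of signal so potency reflects decreased burst percentage.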 Put shortly: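 Primary rat cortical neurons on 48-well MEA plates, treated on DIV 13 or 15 at 0.03-40 uM. Spikes detected at 8x rms noise at 37C; percent change from 40-min baseline to 40-min post-dose recording, fitted versus DMSO.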

Experiment [14] is described as follows: CCTE_Shafer_MEA_acute_burst_percentage_std: CCTE's Neural Acute Assay for Standard Deviation of Burst Percentage, Shafer Lab (AID 2284018).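 Further: fitted in the negative direction so actives lower burst percentage SD.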 In outline:
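Primary rat cortical neurons on 16-electrode MEA wells were recorded 40 min at baseline (DIV 13 or 15), then 40 min after compound (0.03-40 uM), at 37 C. Well value is SD across electrodes of spikes-in-bursts/total spikes; endpoint is percent change, DMSO-referenced.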

Experiment [15] can be described thus: CCTE_Shafer_MEA_acute_per_network_burst_spike_number_mean: CCTE's Neural Acute Assay for Average Number of Spikes in a Network Burst, Shafer Lab (AID 2284019). In outline:
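Acute exposure of rat primary cortical networks (DIV 13/15) on MEAs; adaptive spike detection at 8x rms noise, 37 C. Percent change in spikes per network burst after 40 min with compound (0.03-40 uM), negative direction vs DMSO.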

Experiment [16] can be described thus: CCTE_Shafer_MEA_acute_per_network_burst_spike_number_std: CCTE's Neural Acute Assay for Standard Deviation of Number of Spikes in a Network Burst, Shafer Lab (AID 2284020).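 Further: fitted for decrease in spike-number SD versus DMSO so actives lower it.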 Put shortly: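 Acute MEA exposure, rat cortical neurons, 0.03-40 uM. Per-well % change versus own baseline; DMSO as negative control.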
A short description of experiment [17]: CCTE_Shafer_MEA_acute_per_network_burst_electrodes_number_mean: CCTE's Neural Acute Assay for Mean Number of Electrodes in a Network Burst, Shafer Lab (AID 2284021).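 Further: curves fitted for decreases only so hits reduce electrodes per burst.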 Put shortly: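 Readout: % change in mean electrodes active per network burst, post- vs pre-treatment, each well. Spikes detected at 8x rms noise after 300-5000 Hz band-pass; rat cortical cultures, DIV 13/15, compounds 0.03-40 uM, DMSO baseline.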

Experiment [18] can be described thus: CCTE_Shafer_MEA_acute_network_burst_percentage: CCTE's Neural Acute Assay for Percentage of Network Bursts, Shafer Lab (AID 2284022).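 Further: curves fitted for loss so actives lower network burst percentage.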 In outline: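 Rat cortical cultures, DIV 13/15; 20 min equilibration, 40 min baseline, compound 0.03-40 uM, 40 min recording, 37 C. Spikes: 300-5000 Hz band-pass, threshold 8x rms noise. Readout: % change in network-burst spike fraction; loss direction vs DMSO.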

Experiment [19] is described as follows: CCTE_Shafer_MEA_acute_cross_correlation_area: CCTE's Neural Acute Assay for Area of Cross Correlation, Shafer Lab (AID 2284024).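 Further: area under pooled inter-electrode spike cross-correlation near zero lag as percent change from own baseline; curves fitted for loss of cross-correlation area so actives lower synchrony.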 Put shortly:
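Rat cortical cultures, DIV 13/15, MEA; spikes detected at 8x rms noise (300-5000 Hz band-pass). Compound 0.03-40 uM, ≥3 wells each. Readout: % change in pooled inter-electrode cross-correlation area vs own baseline; DMSO negative control.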

Results filed as inconclusive are left out. Activity calls are given as the source filed them. How the source made its calls, unless noted: active means hit-call score of the fitted dose curve at least 0.9, where 1 is the maximum; inactive means score below 0.9. Peptide text beside a SMILES is read from it.

Chain of Ratio of Nucleoli Translocation and Cytoplasm, AR (gene 367) (P10275 whole entry, looked up): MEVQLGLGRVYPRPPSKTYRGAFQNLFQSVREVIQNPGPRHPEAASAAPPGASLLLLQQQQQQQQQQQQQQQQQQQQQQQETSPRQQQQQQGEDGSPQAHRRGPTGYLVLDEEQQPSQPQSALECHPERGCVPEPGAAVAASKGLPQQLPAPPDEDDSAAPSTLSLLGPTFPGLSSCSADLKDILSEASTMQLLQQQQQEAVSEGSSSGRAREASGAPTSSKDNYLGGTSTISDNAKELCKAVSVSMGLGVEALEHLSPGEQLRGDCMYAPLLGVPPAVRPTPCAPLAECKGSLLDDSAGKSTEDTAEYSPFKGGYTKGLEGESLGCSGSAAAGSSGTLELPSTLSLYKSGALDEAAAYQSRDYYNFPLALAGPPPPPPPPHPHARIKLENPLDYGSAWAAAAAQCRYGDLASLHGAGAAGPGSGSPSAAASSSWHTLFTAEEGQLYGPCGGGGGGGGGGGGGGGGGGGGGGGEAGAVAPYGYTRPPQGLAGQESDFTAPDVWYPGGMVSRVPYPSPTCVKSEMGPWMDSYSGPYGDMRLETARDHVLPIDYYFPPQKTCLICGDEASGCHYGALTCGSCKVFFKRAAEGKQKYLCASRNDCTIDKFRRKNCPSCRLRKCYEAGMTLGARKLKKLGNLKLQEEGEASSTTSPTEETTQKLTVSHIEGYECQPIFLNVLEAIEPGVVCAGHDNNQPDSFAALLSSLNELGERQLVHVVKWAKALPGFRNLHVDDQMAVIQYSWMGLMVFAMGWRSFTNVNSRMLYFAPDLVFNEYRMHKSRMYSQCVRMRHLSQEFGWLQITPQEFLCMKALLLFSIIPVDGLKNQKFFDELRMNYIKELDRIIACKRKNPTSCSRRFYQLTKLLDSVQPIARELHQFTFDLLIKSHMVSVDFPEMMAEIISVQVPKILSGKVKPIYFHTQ
Chain of Nucleoli Translocation, AR (gene 367) (P10275 whole entry, looked up): as above

In the case of `Cc1ccc(C)c(OCCCC(C)(C)C(=O)O)c1`, the call in experiment [1], in experiment [2], in experiment [3], in [4], in [5] and in experiment [6] was inactive. Besides, the outcome in experiment [7] was inactive.

`CCc1cccc(C)c1N`: the compound was classed as inactive in experiment [1], in experiment [2] and in [3].

With `O=C(O)c1ccc2c(c1)C(=O)OC2=O`, the outcome in experiment [1], in [2], in experiment [3] and in experiment [5] was inactive.

`CCC(C)c1ccccc1` (stereo unspecified): the result in experiment [1], in experiment [2], in experiment [4], in experiment [5], in experiment [6] and in experiment [7] was inactive.

Consider `Cc1c(C(=O)c2c[nH]n(C)c2=O)ccc(S(C)(=O)=O)c1C1=NOCC1`, for which the call in experiment [8], in experiment [6], in [7], in experiment [9], in experiment [10] and in experiment [11] was inactive. The compound was classed as inactive in experiment [12], in experiment [13], in experiment [14], in experiment [15], in [16] and in [17]. Further, the result in experiment [18] and in experiment [19] was inactive.

For the compound `Oc1ccccc1Cc1ccccc1O`, the AC50 is 0.207 µM (active) in experiment [8]; 0.159 µM (active) in experiment [9]; 7.82 µM (active) in [10]; 8.01 µM (active) in experiment [11]; 0.1 µM (active) in experiment [12]; 6.16 µM (active) in experiment [13]. Besides, the figures for the AC50 in [14], in experiment [18] and in experiment [19] were 8.53 µM (active), 1.96 µM (active) and 0.156 µM (active), respectively. For the same compound, the result in [5], in [6], in experiment [15], in experiment [16] and in [17] was inactive.

As to `CCCCCCCCCC(C)=O`, the call in [2] and in [4] was inactive.

For `CCCCCC[C@@H](O)C/C=C\CCCCCCCC(=O)OCC(O)CO` (stereo partly specified), the call in experiment [1], in experiment [2], in [3] and in [4] was inactive.

As for `COC(=O)[C@H](Cc1ccccc1)NC(=O)[C@@H](N)CC(=O)O` (H-Asp-Phe-OMe), the compound was classed as inactive in experiment [8], in experiment [9], in experiment [10], in [11], in experiment [12] and in experiment [13]. Further, the result in experiment [14], in [15], in [16], in experiment [18] and in experiment [19] was inactive. Moreover, in experiment [17], the AC50 was 15 µM (active).

For `CN(C)Cc1cc(CN(C)C)c(O)c(CN(C)C)c1`, the compound was called inactive in experiment [1], in experiment [2], in experiment [3] and in [4].

In the case of `CC(=O)OC/C=C(/C)CCC=C(C)C`, the outcome in experiment [5] and in [6] was inactive.

For `CC1CCC(=O)C1=O` (stereo unspecified), the result in [5] and in experiment [6] was inactive.

Consider `CCOC(=O)C1=NN(c2ccc(Cl)cc2Cl)C(C)(C(=O)OCC)C1` (stereo unspecified), for which the outcome in experiment [5] and in experiment [6] was inactive.

As usually defined, the AC50 is the concentration giving half of the maximal activity seen.
